PubChem BioAssay (Tox21)
Values joined by “and” are separate entries in the source; they are usually repeats but may differ in a detail not shown here. Identical values can stand only once. A number with no mark means an inactive call. Inconclusive results are not listed. Entries that show only a call come without a potency. Active and inactive are the calls of the source. Calls follow the shape of the dose curve; as a rule, active = well fitted curve in the direction sought with a large enough effect in the repeat runs; inconclusive = weak or mixed curves; inactive = no such curve, though single readings can be large; an effect the other way counts as inactive or inconclusive.

Key:
[1] = A CellTox Green Cytotoxicity Assay to monitor cytotoxicity in HEK293 cells - 40 hour (AID 1224871); also: nearly all actives have a fitted effect of over 45% in size; also: potency is read from the fitted curve at half-maximal effect
In short: (§1)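 Cells (HEK293, 600/well) and dye reagent are dispensed together. After 5 h at 37 C, 23 nL compound is pinned in. Plates stay at 37 C for 40 h with fluorescence read at 0h, 8h, 16h, 24h, 32h and 40h.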

[2] = qHTS RealTime-Glo MT Cell Viability Assay in HEK293 cells - 16 hour (AID 1224872); also: nearly all actives have a fitted effect of over 50% in size; also: potency is read from the fitted curve at half-maximal effect
In short: (§2)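 HEK293 cells seeded with NanoLuc/prosubstrate reagent, rested 5 h at 37 C, then dosed and kept at 37 C up to 40 h. Nonlytic real-time luminescence from viable cells read at 0, 8, 16, 24, 32 and 40 h.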

[3] = qHTS RealTime-Glo MT Cell Viability Assay in HepG2 cells - 8 hour (AID 1224873); also: nearly all actives have a fitted effect of over 55% in size; also: potency is read from the fitted curve at half-maximal effect
In short: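 HepG2 cells mixed with RealTime-Glo MT reagents (NanoLuc plus cell-permeant prosubstrate) were seeded at 600 cells/well, incubated 5 h at 37 C/5% CO2, then pinned with compounds in DMSO; nonlytic luminescence tracked viability during 40 h treatment.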

[4] = qHTS RealTime-Glo MT Cell Viability Assay in HEK293 cells - 40 hour (AID 1224874); settings: RealTime-Glo luminescence; max response: stronger effect = lower value; also: nearly all actives have a fitted effect of over 50% in size; also: potency is read from the fitted curve at half-maximal effect
In short: (§3)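 Real-time viability in HEK293: signal arises when living cells convert a prosubstrate for NanoLuc in the medium, so luminescence tracks viable cell number. Compound (23 nL, DMSO) added 5 h post-seeding; kinetic reads at 0–40 h, 37 C.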

[5] = A CellTox Green Cytotoxicity Assay to monitor cytotoxicity in HEK293 cells - 24 hour (AID 1224875); also: series mostly up to about 77 µM; nearly all actives have a fitted effect of over 45% in size
In short: as §1

[6] = A CellTox Green Cytotoxicity Assay to monitor cytotoxicity in HepG2 cells - 16 hour (AID 1224876); also: nearly all actives have a fitted effect of over 45% in size
In short: (§4)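 Cells and non-lytic dye reagent are dispensed together (600 HepG2 cells/well) and incubated 5 h before DMSO compound transfer. Kinetic fluorescence is then recorded in the same wells during 40 h at 37 C.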

[7] = A CellTox Green Cytotoxicity Assay to monitor cytotoxicity in HepG2 cells - 24 hour (AID 1224878); also: nearly all actives have a fitted effect of over 45% in size
In short: as §4

[8] = A CellTox Green Cytotoxicity Assay to monitor cytotoxicity in HepG2 cells - 40 hour (AID 1224879); also: nearly all actives have a fitted effect of over 40% in size
In short: as §4

[9] = A CellTox Green Cytotoxicity Assay to monitor cytotoxicity in HEK293 cells - 32 hour (AID 1224881); also: nearly all actives have a fitted effect of over 40% in size
In short: as §1

[10] = A CellTox Green Cytotoxicity Assay to monitor cytotoxicity in HepG2 cells - 0 hour (AID 1224882); also: nearly all actives have a fitted effect of over 35% in size
In short: as §4

[11] = A CellTox Green Cytotoxicity Assay to monitor cytotoxicity in HepG2 cells - 32 hour (AID 1224883); also: nearly all actives have a fitted effect of over 50% in size
In short: as §4

[12] = A CellTox Green Cytotoxicity Assay to monitor cytotoxicity in HEK293 cells - 8 hour (AID 1224884); also: nearly all actives have a fitted effect of over 35% in size
In short: as §1

[13] = qHTS RealTime-Glo MT Cell Viability Assay in HepG2 cells - 16 hour (AID 1224885); also: nearly all actives have a fitted effect of over 50% in size
In short: (§5)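 HepG2 cells (600/well) were dispensed with RealTime-Glo reagents, incubated 5 h at 37 °C, then treated with compounds in DMSO for up to 40 h. Nonlytic NanoLuc luminescence reflecting viable cells was read at each stated time point.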

[14] = qHTS RealTime-Glo MT Cell Viability Assay in HEK293 cells - 24 hour (AID 1224886); also: nearly all actives have a fitted effect of over 50% in size; also: potency is read from the fitted curve at half-maximal effect
In short: as §2

[15] = qHTS RealTime-Glo MT Cell Viability Assay in HEK293 cells - 8 hour (AID 1224887); also: nearly all actives have a fitted effect of over 50% in size; also: potency is read from the fitted curve at half-maximal effect
In short: as §3

[16] = A CellTox Green Cytotoxicity Assay to monitor cytotoxicity in HEK293 cells - 16 hour (AID 1224888); also: nearly all actives have a fitted effect of over 35% in size
In short: as §1

[17] = qHTS RealTime-Glo MT Cell Viability Assay in HepG2 cells - 0 hour (AID 1224889); also: nearly all actives have a fitted effect of over 50% in size
In short: as §5

[18] = A CellTox Green Cytotoxicity Assay to monitor cytotoxicity in HepG2 cells - 8 hour (AID 1224890); also: nearly all actives have a fitted effect of over 45% in size
In short: as §4

[19] = qHTS RealTime-Glo MT Cell Viability Assay in HepG2 cells - 32 hour (AID 1224877); also: nearly all actives have a fitted effect of over 55% in size
In short: as §5

[20] = qHTS RealTime-Glo MT Cell Viability Assay in HEK293 cells - 0 hour (AID 1224880)
In short: as §3

Structure (SMILES): COC(=O)NN
- Potency [1]: inactive
- Potency [2]: inactive
- Potency [3]: inactive
- max response [4]: 1.74%
- Potency [5]: inactive
- Potency [6]: inactive
- Potency [7]: inactive
- Potency [8]: inactive
- Potency [9]: inactive
- Potency [10]: inactive
- Potency [11]: inactive
- Potency [12]: inactive
- Potency [13]: inactive
- Potency [14]: inactive
- Potency [15]: inactive
- Potency [16]: inactive
- Potency [17]: inactive
- Potency [18]: inactive

Structure (SMILES): CCN(Cc1ccncc1)C(=O)C(CO)c1ccccc1 (stereo not drawn)
- Potency [1]: inactive
- Potency [2]: inactive
- Potency [3]: inactive
- Potency [5]: inactive
- Potency [6]: inactive
- Potency [19]: inactive
- Potency [7]: inactive
- Potency [8]: inactive
- Potency [20]: inactive
- Potency [9]: inactive
- Potency [10]: inactive
- Potency [11]: inactive
- Potency [12]: inactive
- Potency [13]: inactive
- Potency [14]: inactive
- Potency [15]: inactive
- Potency [16]: inactive
- Potency [17]: inactive
- Potency [18]: inactive

Structure (SMILES): Cc1c(NC(C)C)c(=O)n(-c2ccccc2)n1C
- Potency [1]: inactive
- Potency [2]: inactive
- Potency [3]: inactive
- max response [4]: 2.55%
- Potency [5]: inactive
- Potency [6]: inactive
- Potency [7]: inactive
- Potency [8]: inactive
- Potency [10]: inactive
- Potency [11]: inactive
- Potency [12]: inactive
- Potency [13]: inactive
- Potency [14]: inactive
- Potency [15]: inactive
- Potency [16]: inactive
- Potency [17]: inactive
- Potency [18]: inactive

Structure (SMILES): C=C[Si](OC(=C)C)(OC(=C)C)OC(=C)C
- Potency [1]: inactive
- Potency [2]: inactive
- Potency [3]: inactive
- max response [4]: 13.4%
- Potency [5]: inactive
- Potency [19]: inactive
- Potency [7]: inactive
- Potency [8]: inactive
- Potency [20]: inactive
- Potency [9]: inactive
- Potency [10]: inactive
- Potency [11]: inactive
- Potency [12]: inactive
- Potency [13]: inactive
- Potency [14]: inactive
- Potency [15]: inactive
- Potency [16]: inactive
- Potency [17]: inactive
- Potency [18]: inactive

Structure (SMILES): CC(C)(C)c1ccc(O)c(O)c1
- Potency [1]: 38.9 µM (active)
- Potency [2]: 25.4 µM (active) and 13.8 µM (active)
- Potency [3]: 34.7 µM (active)
- Potency [4]: 20.2 µM (active) and 36 µM (active)
- Potency [6]: inactive
- Potency [7]: inactive
- Potency [8]: inactive
- Potency [20]: inactive
- Potency [10]: inactive
- Potency [11]: inactive
- Potency [12]: inactive
- Potency [14]: 22.6 µM (active) and 13.8 µM (active)
- Potency [15]: 40.2 µM (active) and 45.3 µM (active)
- Potency [16]: inactive
- Potency [17]: inactive

Structure (SMILES): CC(C)c1cc2c(cc1S(=O)(=O)O)[C@@]1(C)CCC[C@@](C)(C(=O)O)[C@@H]1CC2
- Potency [1]: inactive
- Potency [2]: inactive
- Potency [3]: inactive
- max response [4]: 1.39%
- Potency [5]: inactive
- Potency [6]: inactive
- Potency [7]: inactive
- Potency [8]: inactive
- Potency [20]: inactive
- Potency [9]: inactive
- Potency [10]: inactive
- Potency [11]: inactive
- Potency [12]: inactive
- Potency [14]: inactive
- Potency [15]: inactive
- Potency [16]: inactive
- Potency [17]: inactive
- Potency [18]: inactive

Structure (SMILES): CCCCOCCOCCOCCCC
- Potency [1]: inactive
- Potency [2]: inactive
- Potency [3]: inactive
- max response [4]: 3.79%
- Potency [5]: inactive
- Potency [6]: inactive
- Potency [7]: inactive
- Potency [8]: inactive
- Potency [20]: inactive
- Potency [9]: inactive
- Potency [10]: inactive
- Potency [11]: inactive
- Potency [12]: inactive
- Potency [14]: inactive
- Potency [15]: inactive
- Potency [16]: inactive
- Potency [17]: inactive
- Potency [18]: inactive

Structure (SMILES): CC1=CC(C)C(C=O)CC1 (stereo not drawn)
- Potency [1]: inactive
- Potency [2]: inactive
- Potency [3]: inactive
- Potency [5]: inactive
- Potency [6]: inactive
- Potency [19]: inactive
- Potency [7]: inactive
- Potency [8]: inactive
- Potency [20]: inactive
- Potency [9]: inactive
- Potency [10]: inactive
- Potency [11]: inactive
- Potency [12]: inactive
- Potency [13]: inactive
- Potency [14]: inactive
- Potency [15]: inactive
- Potency [16]: inactive
- Potency [17]: inactive
- Potency [18]: inactive

Structure (SMILES): NC(=O)c1ccc(N)cc1
- Potency [1]: inactive
- Potency [2]: inactive
- Potency [3]: inactive
- max response [4]: -2.31%
- Potency [5]: inactive
- Potency [6]: inactive
- Potency [7]: inactive
- Potency [8]: inactive
- Potency [9]: inactive
- Potency [10]: inactive
- Potency [11]: inactive
- Potency [12]: inactive
- Potency [14]: inactive
- Potency [15]: inactive
- Potency [16]: inactive
- Potency [17]: inactive
- Potency [18]: inactive

Structure (SMILES): NS(=O)(=O)c1ccccc1Cl
- Potency [1]: inactive
- Potency [2]: inactive
- Potency [3]: inactive
- Potency [5]: inactive
- Potency [6]: inactive
- Potency [19]: inactive
- Potency [7]: inactive
- Potency [8]: inactive
- Potency [20]: inactive
- Potency [9]: inactive
- Potency [10]: inactive
- Potency [11]: inactive
- Potency [12]: inactive
- Potency [13]: inactive
- Potency [14]: inactive
- Potency [15]: inactive
- Potency [16]: inactive
- Potency [17]: inactive
- Potency [18]: inactive

Structure (SMILES): C1CN(CCOCCN2CCOCC2)CCO1
- Potency [1]: inactive
- Potency [2]: inactive
- Potency [3]: inactive
- Potency [5]: inactive
- Potency [6]: inactive
- Potency [19]: inactive
- Potency [7]: inactive
- Potency [8]: inactive
- Potency [20]: inactive
- Potency [9]: inactive
- Potency [10]: inactive
- Potency [11]: inactive
- Potency [12]: inactive
- Potency [13]: inactive
- Potency [14]: inactive
- Potency [15]: inactive
- Potency [16]: inactive
- Potency [17]: inactive
- Potency [18]: inactive

Structure (SMILES): COC(=O)[C@@H](N)Cc1ccc(O)c(O)c1
- Potency [1]: inactive
- Potency [2]: inactive
- Potency [3]: inactive
- max response [4]: 2.16%
- Potency [5]: inactive
- Potency [6]: inactive
- Potency [7]: inactive
- Potency [8]: inactive
- Potency [9]: inactive
- Potency [10]: inactive
- Potency [11]: inactive
- Potency [12]: inactive
- Potency [13]: inactive
- Potency [14]: inactive
- Potency [15]: inactive
- Potency [16]: inactive
- Potency [17]: inactive
- Potency [18]: inactive

Structure (SMILES): COC(C)(C)CCCC(C)CC=O (stereo not drawn)
- Potency [1]: inactive
- Potency [2]: inactive
- Potency [3]: inactive
- Potency [5]: inactive
- Potency [6]: inactive
- Potency [19]: inactive
- Potency [7]: inactive
- Potency [8]: inactive
- Potency [20]: inactive
- Potency [9]: inactive
- Potency [10]: inactive
- Potency [11]: inactive
- Potency [12]: inactive
- Potency [13]: inactive
- Potency [14]: inactive
- Potency [15]: inactive
- Potency [16]: inactive
- Potency [17]: inactive
- Potency [18]: inactive

Structure (SMILES): CC1(C)C(O)C(C)(C)C1O (stereo not drawn)
- Potency [1]: inactive
- Potency [2]: inactive
- Potency [3]: inactive
- max response [4]: 0.527%
- Potency [5]: inactive
- Potency [6]: inactive
- Potency [7]: inactive
- Potency [8]: inactive
- Potency [20]: inactive
- Potency [10]: inactive
- Potency [11]: inactive
- Potency [12]: inactive
- Potency [13]: inactive
- Potency [14]: inactive
- Potency [15]: inactive
- Potency [16]: inactive
- Potency [17]: inactive
- Potency [18]: inactive
